Assay [1] in a line: Caspase-3/7 induction in HepG2 cells by small molecules, qHTS assay (AID 1346978). Further: nearly all actives have a fitted effect of over 15% in size. In outline: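 Wild-type HepG2 cells (2,000/well) were settled 5 h at 37 C, 5% CO2, then exposed to compounds in DMSO for 17 h. Caspase-3/7 activity was read by luminescence 30 min after adding Caspase-Glo 3/7 reagent at room temperature.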
(In general: Quantitative high-throughput screening tests each substance at several concentrations.)

Assay [2] is described as follows: Caspase-3/7 induction in CHO-K1 cells by small molecules, qHTS cell viability counter screen (AID 1346979). Further: nearly all actives have a fitted effect of over 35% in size. The gist of the method: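 Wild-type CHO-K1 cells were seeded at 1,500 per well, rested 5hr at 37 C, then exposed to compounds in DMSO. After 16hr, CellTiter-Fluor reagent was added and fluorescence read 1hr later as the viability measure.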
The nature of assay [3]: Caspase-3/7 induction in CHO-K1 cells by small molecules, qHTS assay (AID 1346980). Further: nearly all actives have a fitted effect of over 15% in size. In outline: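 Wild-type cells were seeded at 1,500 per well and settled 5 hr at 37 C, 5% CO2, then exposed to DMSO-dissolved compounds for 17 hr. Caspase-Glo 3/7 reagent was added, and luminescence was read after 30min at room temperature.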
The nature of assay [4]: Caspase-3/7 induction in HepG2 cells by small molecules, qHTS cell viability counter screen (AID 1346981). Further: series mostly up to about 92 µM; nearly all actives have a fitted effect of over 30% in size. The gist of the method:
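Steps: seed 2,000 HepG2 cells per well; incubate 5 hr at 37 C; pin-add compounds in DMSO; incubate 16 hr; add CellTiter-Fluor; after 1 hr at 37 C and 5% CO2, read fluorescence.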

The target in assay [5] is Nuclear receptor subfamily 1 group I member 2 (Homo sapiens) (UniProt O75469). Kind of assay: Human pregnane X receptor (PXR) small molecule agonists, qHTS assay (AID 1346982). Further: nearly all actives have a fitted effect of over 35% in size. Further: potency means the concentration at half of the fitted maximal effect. In outline:
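Agonist mode qHTS: PXR-Luc HepG2 cells plated 5 hr before DMSO-dissolved compounds were pinned in, cultured 24 hr at 37 C, 5% CO2; ONE-Glo luminescence readout.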

In assay [6] the target is Cytochrome P450 2D6 (Homo sapiens) (UniProt P10635). Kind of assay: Cytochrome P450 Family 2 Subfamily D Member 6 (CYP2D6) small molecule antagonists: luciferase reporter qHTS assay (AID 1671196). Further: nearly all actives have a fitted effect of over 50% in size. Further: potency means the concentration at half of the fitted maximal effect. On activity change, negative = inhibition: series mostly up to about 120 µM. The gist of the method:
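P450-Glo format: CYP2D6 converts a proluciferin substrate to luciferin in an NADPH-driven reaction lasting 1 h at room temperature. Light output, proportional to CYP2D6 activity, reflects interference by test chemicals.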

Assay [7] concerns the target Cytochrome P450 2C19 (Homo sapiens) (UniProt P33261). Kind of assay: Cytochrome P450 Family 2 Subfamily C Member 19 (CYP2C19) small molecule antagonists: luciferase reporter qHTS assay (AID 1671197). Further: nearly all actives have a fitted effect of over 65% in size. Further: potency means the concentration at half of the fitted maximal effect. On activity change, negative = inhibition: series mostly up to about 120 µM. In outline: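 Enzyme-substrate mix with proluciferin substrate (P450-Glo CYP2C19 system) preincubated with compounds 10 min at room temperature; NADPH regeneration solution added, 37C for 1 h; detection reagent stops reaction, luminescence read after 20 min. Ketoconazole positive control.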

Assay [8] deals with Cytochrome P450 2C9 (Homo sapiens) (UniProt P11712). Briefly: Cytochrome P450 Family 2 Subfamily C Member 9 (CYP2C9) small molecule antagonists: luciferase reporter qHTS assay (AID 1671198). Further: nearly all actives have a fitted effect of over 50% in size. Further: potency means the concentration at half of the fitted maximal effect. On activity change, negative = inhibition: series mostly up to about 120 µM. In outline: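 CYP2C9 activity was measured with a P450-Glo proluciferin substrate. Enzyme–substrate mix was held with compound for 10 min at room temperature, then NADPH regeneration solution was added for 1 h at 37C. Luciferin product was read as luminescence.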
Cytochrome P450 2C9 (Homo sapiens), sequence (P11712 whole entry, looked up): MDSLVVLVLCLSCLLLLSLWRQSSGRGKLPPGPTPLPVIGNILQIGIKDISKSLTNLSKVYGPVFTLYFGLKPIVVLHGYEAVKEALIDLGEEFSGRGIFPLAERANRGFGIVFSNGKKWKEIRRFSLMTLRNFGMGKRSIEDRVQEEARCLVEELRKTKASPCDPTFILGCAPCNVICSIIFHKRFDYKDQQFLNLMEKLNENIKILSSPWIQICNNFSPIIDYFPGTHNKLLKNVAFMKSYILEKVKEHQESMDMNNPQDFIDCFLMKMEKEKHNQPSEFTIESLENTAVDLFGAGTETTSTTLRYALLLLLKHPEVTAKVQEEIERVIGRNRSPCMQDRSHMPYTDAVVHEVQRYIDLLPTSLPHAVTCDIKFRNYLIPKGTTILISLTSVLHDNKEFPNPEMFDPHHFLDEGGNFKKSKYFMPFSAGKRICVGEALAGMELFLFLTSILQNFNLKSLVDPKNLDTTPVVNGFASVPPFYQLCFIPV
On the technique in general: A reporter such as luciferase makes a cellular process visible.

In assay [9] the target is Voltage-gated inwardly rectifying potassium channel KCNH2 (Homo sapiens) (UniProt Q12809). Briefly: Human Ether-a-go-go-Related Gene (hERG) channel small molecule antagonists: fluorescence cell-based qHTS assay (AID 1671200).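 Further: hERG-expressing U2OS cells given a thallium stimulus after FluxOR II dye loading; series mostly up to about 77 µM; nearly all actives have a fitted effect of over 50% in size.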 In outline: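 U2OS cells expressing the channel were plated at 1000 cells/well, incubated overnight at 37 C, then loaded with FluxOR II thallium-sensitive dye for 1 h at room temperature in the dark, with a further 10 min at room temperature before stimulation.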
Voltage-gated inwardly rectifying potassium channel KCNH2 (Homo sapiens), sequence (Q12809 whole entry, looked up): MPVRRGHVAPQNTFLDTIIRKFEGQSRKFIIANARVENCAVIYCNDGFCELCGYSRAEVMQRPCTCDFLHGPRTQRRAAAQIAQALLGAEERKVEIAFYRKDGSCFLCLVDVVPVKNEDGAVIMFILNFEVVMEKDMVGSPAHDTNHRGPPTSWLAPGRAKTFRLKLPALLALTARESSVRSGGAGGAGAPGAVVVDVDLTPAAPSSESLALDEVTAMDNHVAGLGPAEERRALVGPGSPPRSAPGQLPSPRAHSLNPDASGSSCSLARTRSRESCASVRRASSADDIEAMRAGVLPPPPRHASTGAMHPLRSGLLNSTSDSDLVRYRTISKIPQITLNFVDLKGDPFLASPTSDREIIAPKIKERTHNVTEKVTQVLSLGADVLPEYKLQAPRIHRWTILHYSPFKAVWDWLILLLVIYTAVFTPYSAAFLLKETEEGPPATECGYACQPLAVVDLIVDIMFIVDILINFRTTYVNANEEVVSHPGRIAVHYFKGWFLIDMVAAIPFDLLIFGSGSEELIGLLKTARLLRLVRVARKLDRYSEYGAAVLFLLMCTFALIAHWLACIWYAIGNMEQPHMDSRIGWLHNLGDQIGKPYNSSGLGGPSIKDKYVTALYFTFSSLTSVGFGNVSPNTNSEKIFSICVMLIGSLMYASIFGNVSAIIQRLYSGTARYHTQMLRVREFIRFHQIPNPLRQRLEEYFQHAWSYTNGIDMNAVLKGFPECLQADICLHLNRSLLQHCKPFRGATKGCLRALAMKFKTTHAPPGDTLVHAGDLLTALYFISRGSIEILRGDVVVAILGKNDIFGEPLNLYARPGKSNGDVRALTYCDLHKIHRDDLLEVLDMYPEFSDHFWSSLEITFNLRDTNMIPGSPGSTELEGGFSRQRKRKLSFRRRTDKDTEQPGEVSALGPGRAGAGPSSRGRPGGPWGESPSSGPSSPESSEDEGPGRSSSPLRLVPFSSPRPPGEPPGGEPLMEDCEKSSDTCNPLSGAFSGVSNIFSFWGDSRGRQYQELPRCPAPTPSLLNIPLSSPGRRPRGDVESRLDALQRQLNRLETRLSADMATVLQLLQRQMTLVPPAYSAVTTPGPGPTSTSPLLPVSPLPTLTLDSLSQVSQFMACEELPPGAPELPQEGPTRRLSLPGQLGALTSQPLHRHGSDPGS
(The hERG channel carries a current that helps repolarise heart muscle cells.)

Assay [10] addresses Cytochrome P450 3A4 (Homo sapiens) (UniProt P08684). Kind of assay: Cytochrome P450 Family 3 Subfamily A Member 4 (CYP3A4) small molecule antagonists: luciferase reporter qHTS assay (AID 1671201). Further: series mostly up to about 120 µM; nearly all actives have a fitted effect of over 50% in size. The gist of the method: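 P450-Glo CYP3A4 system with proluciferin substrate; compounds preincubated 10 min RT with enzyme-substrate mix, then NADPH regeneration added for 1 h RT. Detection reagent 20 min, luminescence read as relative luminescence units.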

Assay [11] addresses Cytochrome P450 1A2 (Homo sapiens) (UniProt P05177). Kind of assay: Cytochrome P450 Family 1 Subfamily A Member 2 (CYP1A2) small molecule antagonists: luciferase reporter qHTS assay (AID 1671199). Further: nearly all actives have a fitted effect of over 50% in size. Further: potency means the concentration at half of the fitted maximal effect. On activity change, negative = inhibition: series mostly up to about 120 µM. In outline: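 Inhibition of CYP1A2 conversion of proluciferin to luciferin, detected by luminescence. Reaction run 1 h at room temperature with NADPH regeneration after brief compound preincubation.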

A number with no mark means an inactive call. Inconclusive results are not listed. The source made the active and inactive calls. The call rests on the fitted dose curve; in most records, active means well fitted curve in the direction sought with a large enough effect in the repeat runs; inconclusive means weak or mixed curves; inactive means no such curve, though single readings can be large; an effect the other way counts as inactive or inconclusive. Where a SMILES comes first, the peptide text is derived from it. [ ]: non-standard residue; d: D form. pGlu = O=C1CC[C@@H](C(=O)O)N1
On the % scale 0 is the no-effect control and ±100 the full control effect.

Cytochrome P450 3A4 (Homo sapiens), sequence (P08684 whole entry, looked up): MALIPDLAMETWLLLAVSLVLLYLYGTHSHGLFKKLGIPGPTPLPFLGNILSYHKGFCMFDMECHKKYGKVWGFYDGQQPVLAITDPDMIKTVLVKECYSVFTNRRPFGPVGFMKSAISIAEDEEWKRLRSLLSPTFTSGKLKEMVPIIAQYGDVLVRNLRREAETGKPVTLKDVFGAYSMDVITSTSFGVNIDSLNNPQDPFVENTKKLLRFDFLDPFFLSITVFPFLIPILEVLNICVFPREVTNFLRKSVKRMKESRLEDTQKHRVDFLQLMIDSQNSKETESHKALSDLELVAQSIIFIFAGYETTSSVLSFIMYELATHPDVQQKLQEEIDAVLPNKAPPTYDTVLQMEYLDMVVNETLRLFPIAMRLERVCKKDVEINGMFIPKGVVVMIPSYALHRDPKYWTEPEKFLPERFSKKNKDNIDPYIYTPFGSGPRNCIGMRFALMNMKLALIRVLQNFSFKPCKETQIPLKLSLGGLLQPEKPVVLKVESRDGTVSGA
Cytochrome P450 2D6 (Homo sapiens), sequence (P10635 whole entry, looked up): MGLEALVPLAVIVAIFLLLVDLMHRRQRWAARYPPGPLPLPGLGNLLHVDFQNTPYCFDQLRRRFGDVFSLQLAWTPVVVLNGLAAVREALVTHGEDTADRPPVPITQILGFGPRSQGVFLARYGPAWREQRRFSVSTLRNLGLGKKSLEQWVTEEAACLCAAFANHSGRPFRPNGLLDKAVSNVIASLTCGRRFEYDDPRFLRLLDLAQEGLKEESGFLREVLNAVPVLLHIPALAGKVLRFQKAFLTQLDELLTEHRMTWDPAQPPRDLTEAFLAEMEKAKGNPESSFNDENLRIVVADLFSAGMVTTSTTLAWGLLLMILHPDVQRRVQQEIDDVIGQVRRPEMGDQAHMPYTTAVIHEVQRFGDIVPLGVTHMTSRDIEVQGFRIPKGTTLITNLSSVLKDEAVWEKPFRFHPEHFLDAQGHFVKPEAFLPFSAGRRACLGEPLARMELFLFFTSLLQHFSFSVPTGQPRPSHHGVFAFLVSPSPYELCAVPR
Cytochrome P450 2C19 (Homo sapiens), sequence (P33261 whole entry, looked up): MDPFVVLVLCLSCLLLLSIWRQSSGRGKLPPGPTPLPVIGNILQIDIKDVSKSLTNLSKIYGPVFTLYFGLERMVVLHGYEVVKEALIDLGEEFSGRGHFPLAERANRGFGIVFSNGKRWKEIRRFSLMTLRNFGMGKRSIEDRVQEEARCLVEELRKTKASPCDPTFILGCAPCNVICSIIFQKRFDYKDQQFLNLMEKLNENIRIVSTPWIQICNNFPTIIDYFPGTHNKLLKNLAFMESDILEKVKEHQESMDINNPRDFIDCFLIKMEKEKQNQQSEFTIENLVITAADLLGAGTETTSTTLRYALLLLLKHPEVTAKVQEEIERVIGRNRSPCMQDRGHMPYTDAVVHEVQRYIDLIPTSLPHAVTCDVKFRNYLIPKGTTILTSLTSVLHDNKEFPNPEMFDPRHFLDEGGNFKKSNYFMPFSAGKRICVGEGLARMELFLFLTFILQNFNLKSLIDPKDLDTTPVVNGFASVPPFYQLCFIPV
Cytochrome P450 1A2 (Homo sapiens), sequence (P05177 whole entry, looked up): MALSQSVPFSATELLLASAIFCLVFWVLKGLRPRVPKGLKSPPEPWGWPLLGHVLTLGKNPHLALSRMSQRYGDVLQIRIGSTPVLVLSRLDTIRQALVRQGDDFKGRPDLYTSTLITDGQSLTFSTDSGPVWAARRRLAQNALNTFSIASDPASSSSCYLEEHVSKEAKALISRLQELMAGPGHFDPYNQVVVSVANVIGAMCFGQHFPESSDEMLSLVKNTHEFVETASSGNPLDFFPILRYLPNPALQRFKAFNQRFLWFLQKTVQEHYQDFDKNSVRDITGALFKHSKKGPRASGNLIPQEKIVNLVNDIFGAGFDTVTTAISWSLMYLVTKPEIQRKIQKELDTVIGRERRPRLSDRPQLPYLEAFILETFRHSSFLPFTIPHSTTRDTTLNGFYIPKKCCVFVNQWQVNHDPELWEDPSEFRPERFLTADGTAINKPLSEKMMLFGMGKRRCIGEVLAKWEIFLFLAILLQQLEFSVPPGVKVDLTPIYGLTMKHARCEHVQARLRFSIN
Nuclear receptor subfamily 1 group I member 2 (Homo sapiens), sequence (O75469 whole entry, looked up): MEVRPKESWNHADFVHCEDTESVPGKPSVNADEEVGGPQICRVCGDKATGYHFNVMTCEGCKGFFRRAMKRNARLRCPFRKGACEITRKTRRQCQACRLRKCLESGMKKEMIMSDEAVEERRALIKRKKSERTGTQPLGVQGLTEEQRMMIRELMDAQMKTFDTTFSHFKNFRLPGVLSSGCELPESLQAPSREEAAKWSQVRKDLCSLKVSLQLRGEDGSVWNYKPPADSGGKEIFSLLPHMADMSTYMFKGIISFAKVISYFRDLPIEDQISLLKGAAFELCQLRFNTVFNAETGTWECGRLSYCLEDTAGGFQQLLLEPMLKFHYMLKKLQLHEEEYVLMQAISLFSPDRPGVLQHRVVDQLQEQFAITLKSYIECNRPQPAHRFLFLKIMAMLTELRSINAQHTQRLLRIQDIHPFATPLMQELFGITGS

Take `CCN(C=O)CC`: the compound was called inactive in assay [1] and in [3]. The Potency entry in [2], in assay [4], in assay [5], in assay [7], in assay [8] and in assay [9] was “inactive” throughout. In addition, in assay [10], the Potency result is “inactive”. In assay [6], the Potency was 72.9 µM (active).

`CCNC(=O)[C@@H]1CCCN1C(=O)[C@H](CCCN=C(N)N)NC(=O)[C@H](CC(C)C)NC(=O)CNC(=O)[C@H](Cc1ccc(O)cc1)NC(=O)[C@H](CO)NC(=O)[C@H](Cc1c[nH]c2ccccc12)NC(=O)[C@H](Cc1cnc[nH]1)NC(=O)[C@@H]1CCC(=O)N1` ([pGlu]HWSYGLRP-NHEt): the compound was classed as inactive in assay [1] and in assay [3]. Besides, the Potency entry in assay [2], in assay [4], in [5], in assay [6], in assay [7] and in [8] was “inactive” throughout. Further, the Potency result in [9] is “inactive”.

On to `C[N+]1(CC2COC(c3ccccc3)(c3ccccc3)O2)CCCCC1` (stereo not drawn), for which, in [1], the caspase activation was -0.482% [at 19 µM]. Besides, the activity change, negative = cytotoxicity in assay [2] is 2.24% [at 19 µM]; in assay [4], 9.88% [at 19 µM]. Also, in [3], the caspase-3/7 activation was -0.436% [at 19 µM]. Further, the activation in [5] was 5.26% [at 19 µM]. In addition, in [6], the Potency was 1.69 µM (active). Besides, the Potency result in assay [7] and in assay [11] was “inactive” in each case. The results for the activity change, negative = inhibition in assay [9] and in assay [10] were -15.6% [at 15.8 µM] and -9.22% [at 23.6 µM], respectively.

With `O=S(=O)(O)c1cc(O)c(O)c(S(=O)(=O)O)c1`, the outcome in [1] and in assay [3] was inactive. For the same compound, the Potency entry in assay [2], in assay [4], in [5], in assay [6], in assay [8] and in assay [9] was “inactive” throughout. Also, the Potency result in assay [10] was “inactive”.

As for `CNCCO`, the compound was called inactive in [1] and in assay [3]. In addition, the Potency entry in assay [2], in [4], in assay [5], in assay [6], in assay [7] and in assay [8] was “inactive” each time. Also, the Potency result in assay [10] was “inactive”.

Turning to `CC(C)[C@H]1CC[C@@H](C)CC1=O`, the compound was classed as inactive in assay [1] and in assay [3]. Moreover, the Potency entry in [2], in assay [4], in assay [5], in [6], in [7] and in assay [8] was “inactive” in each case. For the same compound, the Potency entry in assay [11] and in assay [10] was “inactive” throughout.

Consider `CCC(C(=O)NC(=O)NC(C)=O)c1ccccc1` (stereo not drawn), for which the compound was called inactive in assay [1] and in assay [3]. Besides, the Potency result in assay [2], in assay [4], in assay [5], in assay [6], in assay [7] and in assay [8] was “inactive” in each case. Also, the Potency result in [11], in assay [9] and in assay [10] was “inactive” throughout.

Regarding `O=CN(CCO)CCO`, the call in assay [1] and in assay [3] was inactive. Besides, the Potency entry in assay [2], in assay [4], in assay [5], in assay [6], in [7] and in assay [8] was “inactive” in each case. The Potency result in assay [9] and in [10] was “inactive” in each case.

In the case of `CC1OC1C1CCC2(C)OC2C1` (stereo not drawn), the result in assay [1] and in assay [3] was inactive. In addition, the Potency entry in assay [2], in [4], in [5], in [6], in assay [8] and in [11] was “inactive” in each case.

Turning to `O=S(=O)(O)c1cccc2c(S(=O)(=O)O)cccc12`, the outcome in assay [1] and in assay [3] was inactive. In addition, the Potency entry in assay [2], in assay [4], in assay [5], in assay [6], in [9] and in assay [10] was “inactive” in each case. The Potency was 70.9 µM (active) in assay [8] and 79.5 µM (active) in [11].

As to `CCCCOC(=O)CCC(C)=O`, the compound was classed as inactive in assay [1] and in assay [3]. Also, the Potency entry in [2], in assay [4], in [5], in assay [6], in [7] and in [8] was “inactive” each time. The Potency result in [11] and in [10] was “inactive” each time.

As to `CCOC(=O)C1=NOC(c2ccccc2)(c2ccccc2)C1`, the result in assay [1] and in assay [3] was inactive. Besides, the Potency entry in [2], in assay [4], in assay [6] and in [10] was “inactive” throughout. Besides, the Potency in assay [5] is 68.6 µM (active); in [7], 20 µM (active); in assay [8], 7.1 µM (active).

As to `CC(COc1ccccc1)NN` (stereo not drawn), the compound was called inactive in assay [1] and in assay [3]. Also, the Potency entry in [2], in assay [4], in [5], in assay [6], in assay [7] and in [8] was “inactive” each time. Besides, the Potency entry in assay [11], in assay [9] and in assay [10] was “inactive” in each case.

On to `O=C(O)CNC(=O)c1ccc(CO)o1`, for which the compound was classed as inactive in [1] and in [3]. The Potency entry in assay [2], in [4], in assay [5], in assay [7], in assay [8] and in [11] was “inactive” throughout. In addition, the Potency result in assay [9] and in assay [10] was “inactive” in each case.

For `O=C(CO)[C@@H](O)[C@H](O)[C@H](O)CO`, the call in assay [1] and in assay [3] was inactive. Further, the Potency entry in assay [2], in assay [4], in assay [5], in assay [6], in assay [7] and in assay [8] was “inactive” throughout. Further, the Potency entry in assay [10] is “inactive”.

As to `CC(CC=O)CC(C)(C)C` (stereo not drawn), the compound was called inactive in assay [1] and in assay [3]. The Potency result in [2], in [4], in [6], in [7], in assay [9] and in [10] was “inactive” throughout. Moreover, the Potency in [5] is 54.5 µM (active).

On to `CC(C)=CCC/C(C)=C/C#N`, for which the outcome in assay [1] and in assay [3] was inactive. Also, the Potency result in [2], in assay [4], in assay [5], in assay [6], in assay [8] and in [9] was “inactive” throughout. The Potency entry in [10] is “inactive”.

Regarding `C=CN1CCCCCC1=O`, the outcome in [1] and in [3] was inactive. For the same compound, the Potency entry in assay [2], in assay [4], in [5], in assay [6], in assay [7] and in assay [8] was “inactive” in each case. The Potency entry in assay [9] and in assay [10] was “inactive” each time.

As for `CC(C)(N)C#N`, the compound was called inactive in assay [1] and in assay [3]. The Potency entry in [2], in [4], in assay [5], in [6], in [7] and in assay [8] was “inactive” each time. Also, the Potency result in assay [9] and in assay [10] was “inactive” each time.

Turning to `CC12CCC(C(=O)C1=O)C2(C)C` (stereo not drawn), the compound was called inactive in assay [1] and in [3]. For the same compound, the Potency entry in assay [2], in [4], in assay [5], in assay [6], in assay [7] and in assay [8] was “inactive” each time. Besides, the Potency entry in assay [9] and in assay [10] was “inactive” each time.

With `CC(=O)c1cnccn1`, the call in assay [1] and in assay [3] was inactive. The Potency result in [2], in assay [4], in [5], in assay [6], in [8] and in assay [9] was “inactive” each time. In assay [10], the Potency result was “inactive”.

For `CC1=NN(c2cccc(S(=O)(=O)O)c2)C(=O)C1`, the compound was called inactive in assay [1] and in assay [3]. Further, the Potency result in assay [2], in assay [4], in [5], in assay [6], in [7] and in assay [8] was “inactive” in each case. Further, the Potency result in assay [9] and in assay [10] was “inactive” in each case. Further, the Potency in assay [11] was 44.8 µM (active).

These data come from PubChem BioAssay (Tox21).
